According to PubChem BioAssay AID1159580 (chemical genetic matrix, 2015):
The whole screen tested about 5,500 compounds, of which about 2,000 (36%) were called active. Inconclusive results (about 18%) are left out. No stated cut-off is given here; in the data, active means normalized growth mostly below about 0.91 (no sharp cut-off); inconclusive means no clear call, values can overlap the other calls; inactive means mostly above about 0.92. Some of the results follow.

Assay: chemical genetic growth profiling, strain panel (AID 1159580);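 further: tested at 20 µM; growth read once vehicle control cultures reached saturation at 30 °C; 1 = growth at the plate median or of vehicle wells; lower values mean less growth of the strain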
Settings: S. cerevisiae deletion strains, growth OD

Measured: normalized growth

CC(=O)O[C@@H]1CC2C(C)(C)C(=O)C3OC3[C@]2(C)C2CC[C@@]3(C)[C@H](c4ccoc4)OC(=O)C4OC43[C@@]21C (some centres not stated)
active: locus YKL085W, strain MDH1 (second series), active compounds read low 1.13 [resistant] | locus YKL085W, strain MDH1, active compounds read low 1.13 [resistant]
inactive: locus YAL021C, strain ccr4, active compounds read low 0.988 | locus YAL026C, strain drs2, active compounds read low 0.984 | locus YAL030W, strain snc1, active compounds read low 0.993 | locus YBL061C, strain skt5, active compounds read low 0.97 | locus YBR009C, strain hhf1, active compounds read low 0.981 | locus YBR021W, strain FUR4, active compounds read low 0.964 | locus YBR023C, strain chs3, active compounds read low 0.982 | locus YBR171W, strain sec66, active compounds read low 0.966 | locus YBR229C, strain ROT2, active compounds read low 0.994 | locus YBR231C, strain swc5, active compounds read low 0.975 | locus YBR279W, strain paf1, active compounds read low 0.988 | locus YCL011C, strain gbp2, active compounds read low 0.993 | locus YCL016C, strain dcc1, active compounds read low 0.991 | locus YCL029C, strain bik1, active compounds read low 1 | locus YCL061C, strain MRC1, active compounds read low 0.988 | locus YCL069W, strain vba3, active compounds read low 0.982 | locus YCR088W, strain abp1, active compounds read low 0.987 | locus YDL005C, strain med2, active compounds read low 0.971 | locus YDL035C, strain GPR1, active compounds read low 1.01 | locus YDL040C, strain nat1, active compounds read low 0.972 | locus YDL074C, strain BRE1, active compounds read low 0.994 | locus YDL101C, strain DUN1, active compounds read low 1.01 | locus YDL185W, strain tfp1, active compounds read low 0.999 | locus YDL192W, strain arf1, active compounds read low 1.01 | locus YDR001C, strain nth1, active compounds read low 0.986 | locus YDR069C, strain doa4, active compounds read low 0.993 | locus YDR101C, strain arx1, active compounds read low 1.01 | locus YDR137W, strain rgp1, active compounds read low 1 | locus YDR150W, strain NUM1, active compounds read low 1.01 | locus YDR159W, strain sac3, active compounds read low 0.941 | locus YDR162C, strain NBP2, active compounds read low 1.02 | locus YDR195W, strain ref2 0.978 | locus YDR297W, strain sur2, active compounds read low 0.983 | locus YDR318W, strain mcm21, active compounds read low 0.997 | locus YDR334W, strain swr1, active compounds read low 0.972 | locus YDR335W, strain msn5, active compounds read low 0.987 | locus YDR388W, active compounds read low 1 | locus YDR392W, strain spt3, active compounds read low 0.966 | locus YDR502C, strain sam2, active compounds read low 0.992 | locus YEL003W, strain gim4, active compounds read low 0.979 | locus YEL037C, strain rad23, active compounds read low 0.974 | locus YEL061C, strain CIN8 (second series), active compounds read low 0.983 | locus YER015W, strain faa2, active compounds read low 0.992 | locus YER016W, strain bim1, active compounds read low 0.987 | locus YER110C, active compounds read low 1 | locus YER111C, strain swi4, active compounds read low 0.976 | locus YER155C, strain BEM2 (second series), active compounds read low 0.986 | locus YER155C, strain BEM2, active compounds read low 0.996 | locus YER167W, strain BCK2, active compounds read low 1.01 | locus YFR010W, strain ubp6, active compounds read low 0.964 | locus YGL078C, strain dbp3, active compounds read low 0.997 | locus YGL086W, strain mad1, active compounds read low 1.03 | locus YGL167C, strain pmr1, active compounds read low 0.971 | locus YGL173C, strain kem1, active compounds read low 0.986 | locus YGL227W, strain vid30, active compounds read low 0.988 | locus YGL240W, strain doc1, active compounds read low 0.96 | locus YGL248W, strain PDE1, active compounds read low 1.01 | locus YGL253W, strain hxk2, active compounds read low 0.94 | locus YGR135W, strain pre9, active compounds read low 0.975 | locus YGR252W, strain gcn5, active compounds read low 0.928 | locus YHR013C, strain ard1, active compounds read low 0.969 | locus YHR027C, strain rpn1, active compounds read low 0.978 | locus YHR030C, strain SLT2, active compounds read low 0.988 | locus YHR079C, strain IRE1 (second series), active compounds read low 1 | locus YHR079C, strain IRE1, active compounds read low 1 | locus YHR094C, strain hxt1, active compounds read low 1 | locus YHR129C, strain ARP1, active compounds read low 1.01 | locus YHR142W, strain chs7, active compounds read low 0.965 | locus YHR200W, strain rpn10, active compounds read low 1 | locus YIL066C, strain RNR3, active compounds read low 1.01 | locus YIL073C, strain SPO22, active compounds read low 1.04 | locus YIL125W, strain kgd1, active compounds read low 0.996 | locus YIR030C, strain dcg1, active compounds read low 0.998 | locus YJL092W, strain hpr5, active compounds read low 0.981 | locus YJL095W, strain BCK1 (second series), active compounds read low 0.99 | locus YJL095W, strain BCK1, active compounds read low 1 | locus YJL115W, strain asf1, active compounds read low 0.982 | locus YJL129C, strain trk1, active compounds read low 0.965 | locus YJL134W, strain LCB3, active compounds read low 1.01 | locus YJL154C, strain vps35, active compounds read low 0.98 | locus YJL164C, strain tpk1, active compounds read low 1.03 | locus YJL166W, strain qcr8, active compounds read low 0.987 | locus YJL168C, strain set2, active compounds read low 0.996 | locus YJL187C, strain SWE1 (second series), active compounds read low 1 | locus YJL187C, strain SWE1, active compounds read low 0.993 | locus YJR066W, strain TOR1, active compounds read low 0.942 | locus YKL009W, strain mrt4, active compounds read low 1.08 | locus YKL068W, active compounds read low 1.01 | locus YKL160W, strain elf1, active compounds read low 1 | locus YKL190W, strain CNB1, active compounds read low 1.01 | locus YKR001C, strain vps1, active compounds read low 0.989 | locus YKR026C, strain gcn3, active compounds read low 0.977 | locus YKR091W, strain srl3, active compounds read low 0.982 | locus YLL001W, strain dnm1, active compounds read low 0.991 | locus YLL026W, active compounds read low 0.988 | locus YLL041C, strain sdh2, active compounds read low 0.981 | locus YLR027C, strain aat2, active compounds read low 0.962 | locus YLR039C, strain RIC1, active compounds read low 1.06 | locus YLR058C, strain SHM2, active compounds read low 1.01 | locus YLR102C, strain apc9, active compounds read low 1 | locus YLR113W, strain HOG1, active compounds read low 0.999 | locus YLR221C, strain rsa3, active compounds read low 0.964 | locus YLR258W, strain gsy2, active compounds read low 0.99 | locus YLR262C, strain YPT6 (second series), active compounds read low 0.994 | locus YLR268W, strain sec22, active compounds read low 1.01 | locus YLR320W, strain mms22, active compounds read low 0.966 | locus YLR342W, strain FKS1, active compounds read low 0.985 | locus YLR357W, strain rsc2, active compounds read low 0.953 | locus YLR370C, strain arc18, active compounds read low 0.971 | locus YLR371W, strain rom2, active compounds read low 0.997 | locus YLR384C, strain iki3, active compounds read low 0.993 | locus YLR418C, strain cdc73, active compounds read low 0.979 | locus YML016C, strain PPZ1, active compounds read low 1.01 | locus YML032C, strain rad52, active compounds read low 1.01 | locus YML120C, strain ndi1, active compounds read low 0.992 | locus YML124C, strain tub3, active compounds read low 1 | locus YMR058W, strain fet3, active compounds read low 0.986 | locus YMR078C, strain ctf18, active compounds read low 1.01 | locus YMR125W, strain sto1, active compounds read low 0.999 | locus YMR129W, active compounds read low 0.987 | locus YMR205C, strain PFK2, active compounds read low 0.991 | locus YMR223W, strain ubp8, active compounds read low 0.998 | locus YMR231W, strain pep5, active compounds read low 0.95 | locus YMR307W, strain GAS1, active compounds read low 0.941 | locus YNL067W, strain RPL9B, active compounds read low 0.997 | locus YNL071W, strain lat1, active compounds read low 0.99 | locus YNL183C, strain NPR1, active compounds read low 0.963 | locus YNL209W, strain ssb2, active compounds read low 0.998 | locus YNL233W, strain BNI4, active compounds read low 1.03 | locus YNL248C, strain rpa49, active compounds read low 0.973 | locus YNL250W, strain rad50, active compounds read low 0.983 | locus YNL271C, strain bni1, active compounds read low 1 | locus YNL298W, strain CLA4, active compounds read low 1 | locus YNL307C, strain MCK1, active compounds read low 0.993 | locus YNL322C, strain KRE1 (second series), active compounds read low 0.978 | locus YNL322C, strain KRE1, active compounds read low 1.01 | locus YNR049C, strain mso1, active compounds read low 0.976 | locus YNR052C, strain pop2, active compounds read low 0.996 | locus YOL012C, strain htz1 0.75 | locus YOL147C, strain pex11, active compounds read low 1.01 | locus YOR001W, strain rrp6, active compounds read low 0.97 | locus YOR061W, strain CKA2, active compounds read low 1 | locus YOR069W, strain VPS5, active compounds read low 1 | locus YOR070C, strain gyp1, active compounds read low 0.975 | locus YOR080W, strain dia2, active compounds read low 0.971 | locus YOR083W, strain WHI5, active compounds read low 1.01 | locus YOR106W, strain vam3, active compounds read low 0.994 | locus YOR136W, strain idh2, active compounds read low 0.997 | locus YOR144C, strain elg1, active compounds read low 1.02 | locus YOR184W, strain ser1, active compounds read low 1.01 | locus YOR231W, strain MKK1, active compounds read low 0.986 | locus YOR265W, strain rbl2, active compounds read low 0.981 | locus YOR270C, strain vph1, active compounds read low 0.922 | locus YOR290C, strain snf2, active compounds read low 0.994 | locus YOR316C, strain cot1, active compounds read low 1 | locus YPL051W, strain arl3, active compounds read low 0.986 | locus YPL078C, strain atp4, active compounds read low 0.994 | locus YPL106C, strain sse1, active compounds read low 0.989 | locus YPL240C, strain hsp82, active compounds read low 0.981 | locus YPL256C, strain CLN2, active compounds read low 0.984 | locus YPR119W, strain clb2, active compounds read low 0.996 | locus YPR141C, strain kar3, active compounds read low 1.01 | locus YPR163C, strain tif3, active compounds read low 0.999 | locus YPR167C, strain met16, active compounds read low 0.998 | strain wtn01, active compounds read low 1
